From the supplement of paper PMC3334620
The full ranking holds about 33,000 sequences; the median of “E-score (-0.5 to 0.5)” is about -0.0014, and the highest 2% start at about 0.25. Only a selection was taken, and the highest values are over-represented in it overall.

target: T1, Cad1 (UniProt P24813); experiment: PBM E-score (8-mer binding enrichment) (E-score (-0.5 to 0.5)); higher = stronger / more preferred TF binding; conditions: protein concentration: 100 nM; construct: GST-full length
T1 sequence: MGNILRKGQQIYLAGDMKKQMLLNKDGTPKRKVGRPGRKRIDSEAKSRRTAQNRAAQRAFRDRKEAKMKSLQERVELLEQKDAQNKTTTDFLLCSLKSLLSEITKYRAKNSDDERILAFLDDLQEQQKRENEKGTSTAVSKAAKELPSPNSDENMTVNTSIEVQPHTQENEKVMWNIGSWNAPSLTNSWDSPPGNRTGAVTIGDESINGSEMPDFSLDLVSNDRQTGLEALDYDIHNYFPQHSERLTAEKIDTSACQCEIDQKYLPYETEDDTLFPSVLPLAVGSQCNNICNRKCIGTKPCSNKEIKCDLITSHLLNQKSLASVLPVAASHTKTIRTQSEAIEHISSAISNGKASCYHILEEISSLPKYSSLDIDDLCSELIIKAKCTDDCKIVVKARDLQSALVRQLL
Procedure, shortened: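 Universal all-10-mer Agilent arrays, double-stranded by primer extension on fresh or once-stripped slides, were probed with about 100-200 nM GST-tagged yeast transcription factors made by PURExpress. Fluorescent anti-GST detected bound protein, and masliner normalised the scans. E-scores from the Universal PBM Analysis Suite were given to each ungapped eight-base word pooled with its reverse complement.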

Sequence	PBM E-score
AGTATATG	0.0763
ATAAACAC	0.15
AACGGGAC	-0.148
TAAACGTA	0.172
AAGTCCTG	-0.138
ATTGCGCG	0.307
CCCAGATA	-0.0901
GATTTATA	0.319
AGCTATCA	0.118
GATAATCA	0.169
CAGGTCTC	-0.164
ACCACGGA	-0.141
AGTGTGGG	-0.0209
AAATATGC	0.069
CAATGATA	0.0335
CCGTCGAC	-0.0671
AACCAGTT	0.27
ACCGCCTG	-0.142
ACACCAAA	0.254
GTTAATCA	0.318
GGCTTACA	0.229
ACGATCGA	0.254

Sequence	PBM E-score
CGATTACA	0.197
CAAACTAA	0.258
CTGACAAG	0.101
AATTTAAG	0.0522
CGCTATGA	0.119
ATTGATTG	0.133
ATATATAC	0.317
ATTTGATC	-0.0183
ATTCGTTC	0.09
AGTAGTGG	0.0582
GTCTAGTA	0.0789
TAATCGGA	0.152
CGGACGAA	0.274
ACAGTCCC	-0.188
AATACTCC	-0.123
ATGGCCAA	-0.046
ATACTACA	0.264
TAGTAACA	0.255
AAAGGACT	-0.224
ATTTGTTA	0.203
CCTGCCTA	-0.0584
TAGCGCGA	0.211

Sequence	PBM E-score
ATGTAAGC	0.305
AAATTTGG	0.075
GATCAAGC	-0.0801
AAGACAAC	0.336
GGTAAACA	0.124
AAACGTTG	-0.0452
CCCTTGAC	-0.197
AGTACCTG	-0.0799
CCTAATCG	0.168
AAACGATA	0.128
AATCAGCT	0.274
GGCGCTCA	0.149
CCCGCGGG	0.0407
ACCCGTTC	-0.0216
ATTCCCCG	-0.0432
ATTATGTG	0.25
ACGCTAGC	-0.0932
CGACAGCA	0.0252
CATATTTA	0.232
ATACGTAC	-0.0354
AATAATTC	0.18
TGCCGCCA	0.0461
